From PubChem BioAssay (Tox21)
Inconclusive results are not listed. Active and inactive are the calls of the source. Unless noted, the call rests on the fitted dose curve; in most records, active means well fitted curve in the direction sought with a large enough effect in the repeat runs; inconclusive means weak or mixed curves; inactive means no such curve, though single readings can be large; an effect the other way counts as inactive or inconclusive.

How the values were obtained:
[1] = qHTS assay to identify small molecule antagonists of the vitamin D receptor (VDR) signaling pathway - cell viability counter screen (AID 743225); further: nearly all actives have a fitted effect of over 50% in size; further: potency means the concentration at half of the fitted maximal effect
Outline: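 HEK293T VDR-bla; cpd + 1a,25-(OH)2D3 3 nM final, 16 h 37C/5% CO2; B/G FRET substrate 2 h RT; then CellTiter-Glo 30 min RT, luminescence.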

[2] = qHTS assay to identify small molecule agonists of the NFkB signaling pathway - cell viability counter screen (AID 1159515; calls by dose curve; further: nearly all actives have a fitted effect of over 55% in size; further: potency means the concentration at half of the fitted maximal effect)
Outline: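 5 hr compound treatment of NFkB-bla ME-180 cells (2,000/well, seeded overnight beforehand), followed by reporter substrate for 1.5 hr. CellTiter-Glo added afterward; luminescence after 30 min RT.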

[3] = qHTS assay to identify small molecule agonists of the endoplasmic reticulum stress response signaling pathway (AID 1159516; active means well fitted activation curve with a large enough effect in the signal ratio in the repeat runs, not every such curve was filed as active; the % refers to the signal ratio; further: potency means the concentration at half of the fitted maximal effect)
Outline: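 Reporter HeLa cells (ESRE-beta-lactamase) underwent 5 hr compound incubation at 37 C and 5% CO2 in quantitative HTS format. Detection followed 2 hr of FRET substrate loading at room temperature.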

[4] = qHTS assay to identify small molecule antagonists of the retinoid-related orphan receptor gamma (ROR-gamma) signaling pathway - cell viability counter screen (AID 1159520); further: nearly all actives have a fitted effect of over 50% in size; further: potency means the concentration at half of the fitted maximal effect
Outline: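 Cytotoxicity was read from cellular ATP (CellTiter-Glo luminescence) after 16 hr at 37 C with 1 uM doxycycline induction. The inducer was added 2 hr after compound transfer to Tet-on ROR gamma CHO cells.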

[5] = target: Nuclear receptor ROR-gamma (Homo sapiens) (UniProt P51449); assay: qHTS assay to identify small molecule antagonists of the retinoid-related orphan receptor gamma (ROR-gamma) signaling pathway (AID 1159521; further: nearly all actives have a fitted effect of over 50% in size; further: potency means the concentration at half of the fitted maximal effect)
Outline: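 Cells were plated, rested 4 h at 37 C, exposed to compounds for 2 h, then given 1 uM final doxycycline hyclate to induce RORγ expression. After 16 h, ONE-Glo luminescence from the ROR response element reporter was measured.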

[6] = qHTS assay to identify small molecule agonists of the AP-1 signaling pathway - cell viability counter screen (AID 1159525; calls by dose curve; further: nearly all actives have a fitted effect of over 55% in size; further: potency means the concentration at half of the fitted maximal effect)
Outline: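 Luminescent ATP readout (Cell Titer Glo, 30 min RT), normalised to DMSO and tetra n-octyl ammonium bromide controls. Cells were ME-180 AP-1-bla in 0.5% dialyzed FBS Opti-MEM, with a 5 h, 37 °C compound exposure.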

[7] = target: Retinoic acid receptor RXR-alpha (Homo sapiens) (UniProt P19793); assay: qHTS assay to identify small molecule agonists of the RXR signaling pathway (AID 1159527; calls by dose curve; further: nearly all actives have a fitted effect of over 35% in size; further: potency means the concentration at half of the fitted maximal effect)
Outline: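 Cells plated at 2,000/well, rested 5 hr at 37 C, pin-dosed with DMSO compound solutions, incubated 16 hr, then loaded with B/G FRET substrate for 2 hr at RT before dual-emission fluorescence reading.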

[8] = qHTS assay to identify small molecule agonists of the RXR signaling pathway - cell viability counter screen (AID 1159529); further: nearly all actives have a fitted effect of over 50% in size; further: potency means the concentration at half of the fitted maximal effect
Outline: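 Steps: seed RXR-alpha-UAS-bla HEK 293T cells in assay medium containing 2% charcoal-stripped FBS; incubate 5 hr; add compounds in DMSO; incubate 16 hr at 37 C; after the bla read, add CellTiter-Glo and read luminescence at 30 min.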

[9] = qHTS assay to identify small molecule antagonists of the retinoid acid receptor (RAR) signaling pathway - cell viability counter screen (AID 1159551); further: nearly all actives have a fitted effect of over 35% in size; further: potency means the concentration at half of the fitted maximal effect
Outline: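 Seed C3RL4 cells; next day add compound, then retinol to 1 uM final; incubate 6 h at 37 C; add CellTiter-Glo; read luminescence after 30 min at RT.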

[10] = qHTS assay to identify small molecule antagonists of the retinoic acid receptor (RAR) signaling pathway (AID 1159552; further: nearly all actives have a fitted effect of over 50% in size; further: potency means the concentration at half of the fitted maximal effect)
Outline: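 Retinol at 1 uM final stimulated RARE-luciferase expression in C3RL4 cells exposed to test compounds for 6 hr at 37 C. Reduced luminescence, read 30 min after detection reagent, indicated pathway antagonism.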

[11] = qHTS assay to identify small molecule agonists of the retinoic acid receptor (RAR) signaling pathway (AID 1159553); conditions: C3RL4 RARE luciferase reporter, agonist, 6 h; activation: at 73.3 µM (top of the series) unless noted; further: on the % scale 0 is the no-effect control and ±100 the full control effect
Outline: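 Activation of retinol signaling was monitored via a RARE luciferase reporter in C3RL4 cells. After 6 hr compound treatment at 37 C, detection reagent was added for 30 min at room temperature before luminescence reading.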

[12] = qHTS assay to identify small molecule antagonists of the estrogen related receptor (ERR) signaling pathway from Tox21 library - cell viability counter screen (AID 1224834); further: nearly all actives have a fitted effect of over 30% in size; further: potency means the concentration at half of the fitted maximal effect
Outline: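 CellTiter-Fluor fluorescence measured; ERR cells; 17.5 h compound incubation at 37 C; 30 min reagent step.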

[13] = qHTS assay to identify small molecule agonists of the AP-1 signaling pathway (AID 1159526; calls by dose curve; further: on the % scale 0 is the no-effect control and ±100 the full control effect)
[14] = qHTS assay to identify small molecule antagonists of the estrogen related receptor (ERR) signaling pathway - cell viability counter screen (AID 1224818);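 further: viability measured after 17.5 h of compound exposure; on the % scale 0 is the no-effect control and ±100 the full control effect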
Outline: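 In the same ERR cell assay, compound-treated wells (17.5 h, 37 C) were multiplexed with a fluorogenic viability reagent, CellTiter-Fluor, read after 30 min to flag cytotoxic substances.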

[15] = qHTS assay to identify small molecule antagonists of the estrogen related receptor signaling pathway with the pleiotropic PPARgamma coactivator (PGC) cell viability counter screen (AID 1224822; further: on the % scale 0 is the no-effect control and ±100 the full control effect)
Outline: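 Compounds in DMSO, with positive and negative controls, were applied to PGC/ERR cells (2,000/well) and left 17.5 h at 37 C before CellTiter-Fluor detection.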

[16] = qHTS assay to identify small molecule agonists of the endoplasmic reticulum stress response signaling pathway - cell viability counter screen (AID 1159517; calls by dose curve)
Outline: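 Cells, HeLa ESRE-bla; density, 1,500/well; dosing, 5 hr at 37 C, 5% CO2; readout, CellTiter-Glo luminescence after 30 min RT.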

Sequence of Retinoic acid receptor RXR-alpha (Homo sapiens) (P19793 whole entry, looked up): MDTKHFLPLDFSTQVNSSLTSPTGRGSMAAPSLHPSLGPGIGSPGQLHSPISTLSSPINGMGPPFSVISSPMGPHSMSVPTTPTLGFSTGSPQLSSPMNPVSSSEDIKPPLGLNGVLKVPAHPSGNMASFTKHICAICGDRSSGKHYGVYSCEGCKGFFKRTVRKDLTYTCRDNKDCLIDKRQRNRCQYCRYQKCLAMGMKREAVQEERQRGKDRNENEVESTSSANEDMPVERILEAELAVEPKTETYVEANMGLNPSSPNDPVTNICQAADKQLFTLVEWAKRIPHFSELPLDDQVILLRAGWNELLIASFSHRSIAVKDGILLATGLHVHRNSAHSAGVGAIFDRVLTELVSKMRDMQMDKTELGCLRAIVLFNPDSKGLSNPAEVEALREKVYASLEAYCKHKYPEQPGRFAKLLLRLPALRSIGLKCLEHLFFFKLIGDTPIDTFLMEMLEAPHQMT

O=S(=O)(O)c1ccc(Nc2nc(Nc3ccc(/C=C/c4ccc(Nc5nc(Nc6ccc(S(=O)(=O)O)cc6)nc(N(CCO)CCO)n5)cc4S(=O)(=O)O)c(S(=O)(=O)O)c3)nc(N(CCO)CCO)n2)cc1
active: Potency [3] 37.1 µM | Potency [7] 26.3 µM
inactive: Potency [1] | Potency [2] | Potency [4] | Potency [5] | Potency [6] | Potency [8] | Potency [9] | Potency [10] | Potency [11]

O=C(O)O
inactive: viability change, negative = cytotoxic [1] -0.215% [at 6.95 µM] | activity, negative = cytotoxic [2] -3.19% [at 6.95 µM] | activation [3] -2.74% [at 6.95 µM] | activity, negative = cytotoxicity [4] 0.616% [at 8.39 µM] | viability change, negative = cytotoxic [6] -29.9% [at 6.97 µM] | activity change, negative = cytotoxicity [9] 2.76% [at 8.39 µM] | activity, negative = inhibition [10] -54.8% [at 8.39 µM] | viability change, negative = cytotoxic [12] -2.55% [at 8.39 µM]
active: Potency [5] 2.96 µM

O=C1CCc2ccc(OCCCCN3CCN(c4cccc(Cl)c4Cl)CC3)cc2N1
active: Potency [1] 10.7 µM | Potency [2] 26.8 µM | Potency [8] 23.9 µM
inactive: Potency [3] | Potency [4] | Potency [6] | Potency [9] | Potency [10] | Potency [11]

C#C[C@]1(O)CC[C@H]2[C@@H]3[C@H](C)CC4=C(CCC(=O)C4)[C@H]3CC[C@@]21C
inactive: Potency [1] | Potency [2] | Potency [3] | Potency [4] | Potency [6] | Potency [13] | Potency [8] | Potency [9] | Potency [11]

CCc1oc2ccccc2c1C(=O)c1cc(I)c(O)c(I)c1
inactive: Potency [2] | Potency [3] | Potency [4] | Potency [6] | Potency [9] | Potency [10] | Potency [11]
active: Potency [5] 11.9 µM

Clc1nnc(Cl)c2ccccc12
inactive: Potency [2] | Potency [3] | Potency [4] | Potency [5] | Potency [6] | Potency [13] | Potency [9] | Potency [10] | Potency [11] | Potency [12]

O=C1CCc2cc(OCCCCc3nnnn3C3CCCCC3)ccc2N1
inactive: Potency [1] | Potency [2] | Potency [3] | Potency [4] | Potency [5] | Potency [6] | Potency [13] | Potency [8] | Potency [9] | outcome [14] | Potency [15]

O=C(O)c1cc(O)c2ccccc2c1O
inactive: Potency [3]
active: Potency [2] 21.9 µM | Potency [4] 17.2 µM | Potency [5] 13.7 µM | Potency [6] 4.9 µM | Potency [8] 30.9 µM | Potency [9] 61.1 µM | Potency [10] 68.6 µM | Potency [12] 27.3 µM

Nc1nc(-c2ccccc2)cs1
inactive: Potency [1] | Potency [2] | Potency [3] | Potency [4] | Potency [6] | Potency [7] | Potency [8] | Potency [12]

O=C(O)[C@H](O)[C@@H](O)[C@H](O[C@@H]1O[C@H](CO)[C@H](O)[C@H](O)[C@H]1O)[C@H](O)CO
inactive: Potency [1] | Potency [2] | Potency [3] | Potency [4] | Potency [5] | Potency [13] | Potency [7] | Potency [8] | Potency [9] | Potency [12]

CCC(C)[O-].CCC(C)[O-].CCOC(=O)/C=C(/C)[O-].[Al+3]
inactive: Potency [1] | Potency [2] | Potency [3] | Potency [4] | Potency [6] | Potency [13] | Potency [8] | Potency [11]

Cc1c(N)cccc1C(F)(F)F
inactive: Potency [1] | Potency [2] | Potency [16] | Potency [4] | Potency [5] | Potency [6] | Potency [13] | Potency [7] | Potency [8] | Potency [9] | Potency [10] | Potency [11] | Potency [12]

CCCCC(CC)COC(=O)CCCCC(=O)OCc1ccccc1 (centres undefined)
inactive: Potency [1] | Potency [2] | Potency [16] | Potency [4] | Potency [5] | Potency [6] | Potency [13] | Potency [7] | Potency [8] | Potency [9] | Potency [10] | Potency [11] | Potency [12]

CCOC(=O)NNc1ccc(N(CC)CC(C)O)nn1 (centres undefined)
inactive: Potency [1] | Potency [2] | Potency [16] | Potency [4] | Potency [5] | Potency [6] | Potency [13] | Potency [7] | Potency [8] | Potency [9] | Potency [10] | Potency [11] | Potency [12]

Cc1nc(-c2ccc(Cl)cc2)oc1COC(C)(C)C(=O)O
inactive: Potency [1] | Potency [2] | Potency [16] | Potency [4] | Potency [5] | Potency [6] | Potency [13] | Potency [7] | Potency [8] | Potency [9] | Potency [12]

Cc1c(C)c2c(c(C)c1O)CC[C@@](C)(CCC[C@H](C)CCC[C@H](C)CCCC(C)C)O2
inactive: Potency [1] | Potency [2] | Potency [16] | Potency [4] | Potency [5] | Potency [6] | Potency [13] | Potency [7] | Potency [8] | Potency [9] | Potency [11] | Potency [12]
